High-throughput results from PubChem.
Pf apPOL inh = Pf-apPOL DNA polymerase inhibition | Recombinant Pf-apPOL, molecular beacon fluorescence, 1.5 h | 210,000 compounds, 0.25% hits | inhibition, % at 10 µM | AID 1794808
mHTT CaM bind = mHTT-calmodulin interaction abrogation | P42858 | AlphaScreen His-mHTT/GST-CaM binding, luminescence | inhibition, % at 15 µM | 190,000 compounds, 3.6% hits;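 note: 0% = both proteins with DMSO and 100% = one protein alone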
An asterisk follows results filed as active; . = no result given. Only a selection was taken, and hits are over-represented in it overall. Cut-off read from the data, not from the text of the source: active = inhibition above about 50%; inactive = the rest.

SMILES | Pf apPOL inh | mHTT CaM bind
O=C(NCCC1CCN(C(=O)NC2CCCCC2)CC1)c1ccccc1F | 3 | -2
COc1ccc(OC)c(-c2cc3ccc(OC(=O)C(C)C)cc3oc2=O)c1 | -5 | -3
O=C(CN1CCC2(CC1)N=C(c1cccc(Cl)c1)C(=O)N2)Nc1ccc2c(c1)OCO2 | -1 | 53*
COc1cc(C2N(c3ccc(Cl)c(Cl)c3)C(=O)C3CCCN32)cc(OC)c1OC (configuration not stated) | -6 | 100*
COc1cccc(CN2COc3ccc4c(c3C2)OC(=Cc2cc(OC)c(OC)c(OC)c2)C4=O)c1 | 8 | 11
CC(C)(C)n1nc2c(c1NC(=O)COc1ccc(Cl)cc1)CSC2 | 6 | 57*
O=C(Nc1ccc(F)c(Cl)c1)N1CCn2cccc2C1Cc1ccccc1 (configuration not stated) | 2 | 100*
CN1CCc2c(sc3c2C(=O)NC(c2ccc(COc4ccc(Cl)c(Cl)c4)o2)N3)C1 (configuration not stated) | -10 | 81*
Cn1cc(C2=CCN(S(=O)(=O)c3ccc(F)c(Cl)c3)CC2)c2cccnc21 | -7 | 8
O=C(CN1CCOCC1)N1N=C(c2ccc(F)cc2)CC1c1ccccc1F (configuration not stated) | -4 | 14
COc1ccc(C(=O)Nc2cc(-c3nc4cc(Cl)ccc4o3)ccc2C)cc1[N+](=O)[O-] | 0 | 4
O=C(NCc1cccnc1)C1CCN(Cc2cc3ccccc3n2Cc2ccccc2)CC1 | 3 | 68*
O=c1/c(=C/c2cccnc2)sc2n1CN(c1cccc(C(F)(F)F)c1)CN=2 | -7 | 0
CCOC(=O)c1cccc(NC(=O)N2CC3CCCN3c3ccccc32)c1 (configuration not stated) | 0 | 78*
O=C(NCc1cccc(F)c1)C1CCc2sc(C(=O)N3CCOCC3)cc2C1 (configuration not stated) | -2 | 5
O=C(COc1ccc(Cl)cc1Cl)Nc1ccc(-c2nc3ncccc3o2)cc1 | -4 | 1
CC(NC(=O)C(=O)NC1CCCCC1)C(c1cccs1)N1CCOCC1 (configuration not stated) | 1 | -15
O=C(COc1ccc(Br)cc1)Nc1ccccc1 | 0 | -20
CCOc1ccc(C(=O)N2CCC(c3noc(-c4ccccc4C)n3)CC2)cc1OCC | -4 | 11
Cc1cccc(CNC(=O)c2nn(C)c3c2CN(C(=O)C2CCCCC2)CC3)c1 | -4 | 36
O=C(O)C1C2C=CC(C2)C1C(=O)Nc1ccc(I)cc1 (configuration not stated) | -4 | -4
Cc1cc2[nH]c3c(c2cc1C)CC(NC(=O)C1CCCC1)CC3 (configuration not stated) | 39 | 45
Cc1ccc(/C=C2/C(=N)N3C(SCC(C)C)=NSC3=NC2=O)o1 | -17 | -3
Nc1ccc2nc(-c3ccc(-c4nc5ccc(N)cc5[nH]4)cc3)[nH]c2c1 | 68* | 35
NS(=O)(=O)c1ccc(Nc2nc(-c3ccncc3)cs2)cc1 | -1 | 5
SMILES | Pf apPOL inh | mHTT CaM bind
CCCCNC(=O)c1c(Cl)nc(Cl)c(Cl)c1C | 2 | -6
COc1cc(CN2CCc3c([nH]c4ccccc34)C2)c([N+](=O)[O-])cc1OC | -3 | 66*
CN(C)C1C(c2ccccc2)=C(c2ccccc2)SC(c2ccccc2)C1[N+](=O)[O-] (configuration not stated) | 25 | .
Cn1nc(C(=O)NCc2ccc3c(c2)OCO3)c2c1CCN(C(=O)c1ccco1)C2 | -8 | -4
O=C(c1nn2c(c1Cl)NC(c1ccccc1)CC2C(F)(F)F)N1CCCCCC1 (configuration not stated) | -2 | 50
COc1cc(NC(=O)N2CC3CCCN3c3ccccc32)cc(OC)c1OC (configuration not stated) | 4 | 62*
COc1ccccc1NC(=O)N1CCc2cn(C)c3cccc(c23)C1 | -1 | 51*
CCN(CC)c1ccc(CNc2ccc3c(c2)ncn3C)cc1 | -2 | 84*
O=C(c1cccnc1)N1CCN(c2ccc([N+](=O)[O-])cc2)CC1 | 0 | -1
CCNC(=O)C1CC(c2ccc(F)c(C)c2)CN(C(C)=O)C1 (configuration not stated) | -4 | -4
Cc1ccc(C(=O)N2CCN(C(=O)c3ccccc3)C2c2ccc(N(C)C)cc2)cc1 (configuration not stated) | 6 | 40
COc1ccc(Cl)cc1Nc1ncnc2sc3c(c12)CCC(C)C3 (configuration not stated) | 1 | -6
